Experimental findings from PubChem BioAssay (NCATS) are described below.

Experiment [1] in a line: qHTS profiling for inhibitors of Plasmodium falciparum (DD2) proliferation (AID 743323). Particulars: lower = more inhibition; at 28.7 µM (top of the series) unless noted. A digest of the protocol: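 1536-well qHTS; infected RBCs 0.3% parasitemia/2.5% Hct final; cpd 72 h 37 C 5% CO2; lysis buffer + SYBR Green I, o/n RT dark; FI 485/535; norm. to 0.29 uM artemisinin and DMSO, plate-stack corrected.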

A short description of experiment [2]: qHTS profiling for inhibitors of Plasmodium falciparum (HB3) proliferation (AID 743324; active = well fitted curve in the direction sought with a large enough effect; an effect the other way counts as inactive or inconclusive;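 also: 100% = DMSO vehicle wells and 0% = artemisinin-treated control wells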). Particulars: Plasmodium falciparum HB3 blood-stage proliferation; at 28.7 µM (top of the series) unless noted. Summed up: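 SYBR Green fluorescence (485 ex/535 em) of lysed cultures, incubated overnight at room temperature in the dark, quantifies parasite DNA. Infected erythrocytes at 0.3% parasitemia and 2.5% hematocrit were exposed 72 h; values normalized to DMSO and 0.29 uM artemisinin controls.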
A general note: Quantitative high-throughput screening tests each substance at several concentrations.

Experiment [3] can be described thus: qHTS profiling of the MIPE4 collection as inhibitors of Plasmodium falciparum (3D7) proliferation (AID 743344).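 Also: scaled between DMSO vehicle wells and 0.29 µM artemisinin as full inhibition.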 Particulars: P. falciparum 3D7 in erythrocytes, SYBR Green DNA fluorescence, 72 h; at 28.5 µM (top of the series) unless noted. Summed up:
(§1)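 Parasite DNA was quantified by SYBR Green I fluorescence (ex 485, em 535 nm) after overnight lysis in saponin/Triton buffer at room temperature. Cultures at 0.3% parasitemia and 2.5% hematocrit were first exposed to compound for 72 h at 37 C; signals were normalised to artemisinin (0.29 uM) and vehicle wells.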

A short description of experiment [4]: qHTS profiling of the MIPE4 collection as inhibitors of Plasmodium falciparum (DD2) proliferation (AID 743345). Conditions: P. falciparum Dd2 in erythrocytes, SYBR Green DNA, 72 h; at 28.5 µM (top of the series) unless noted. Summed up:
as §1

A short description of experiment [5]: qHTS profiling of the MIPE4 collection as inhibitors of Plasmodium falciparum (DD2) proliferation (Rep 2) (AID 743346). Conditions: P. falciparum Dd2 in erythrocytes, SYBR Green DNA, 72 h; at 28.5 µM (top of the series) unless noted. Summed up: as §1
The nature of experiment [6]: qHTS profiling of the MIPE4 collection as inhibitors of Plasmodium falciparum (HB3) proliferation (AID 743347).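 Also: plate controls were DMSO vehicle wells for no effect and artemisinin wells for full effect.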 Particulars: P. falciparum HB3 in erythrocytes, SYBR Green DNA, 72 h; at 28.5 µM (top of the series) unless noted. A digest of the protocol: as §1
Experiment [7] in a line: High-throughput drug toxicity screening in the BPDCN cell line Gen2.2 (AID 1224824).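 Also: cells exposed to compounds for 48 h before reading.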 Conditions: Gen2.2 BPDCN cells; at 45.8 µM (top of the series) unless noted. Summed up:
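Seed 500 exponentially growing Gen2.2 cells/well; add compounds by pin tool; incubate 48 h, 37 °C, 5% CO2; add CellTiter-Glo, 15 min RT; read luminescence. % activity vs DMSO (100%) and bortezomib (0%).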

Experiment [8] can be described thus: High-throughput drug toxicity screening in the BPDCN cell line Cal-1 (AID 1224825). Conditions: Cal-1 BPDCN cell viability, qHTS; at 45.8 µM (top of the series) unless noted. Summed up:
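CellTiter-Glo luminescence after 48 h compound exposure; percent activity scaled with DMSO as 100% and bortezomib (9.2 uM final) as 0%. Cal-1 cells seeded at 500/well in RPMI, 10% FBS, no phenol red.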

Experiment [9] in a line: qHTS assay for measurement of the activity of small molecule inhibitors on Zika virus induced Caspase-3 activity in human iPSC derived neural progenitor cells (hNPCs) (AID 1224857; active = well fitted curve in the direction sought with a large enough effect; an effect the other way counts as inactive or inconclusive; also: % of control where 0% means no effect; nearly all actives have a fitted effect of over 65% in size). A digest of the protocol:
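Zika virus (2 FFU/cell) infection of human iPSC-derived NPCs, 6 h, following 1 h compound preincubation. Read-out: Caspase-Glo 3/7 luminescence.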

Experiment [10] can be described thus: qHTS assay for measurement of the activity of small molecule inhibitors on Zika virus induced Caspase-3 activity in human astrocytoma cells (AID 1224859; active = well fitted curve in the direction sought with a large enough effect; an effect the other way counts as inactive or inconclusive;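 also: plate controls were ZIKV-infected untreated cells for no effect and uninfected cells for full effect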). Summed up: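 Caspase activation in ZIKV-infected SNB-19 cells (2 FFU/cell, 6 h) measured by Caspase-Glo 3/7 luminescence after 30 min RT; compound pre-incubated 1 h; normalised to uninfected and infected controls.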

A short description of experiment [11]: qHTS Screen of the MIPE 4.0 Collection Against Ewings Sarcoma (RDES) (AID 1259252; active = well fitted curve in the direction sought with a large enough effect; an effect the other way counts as inactive or inconclusive; also: nearly all actives have a fitted effect of over 35% in size; also: potency is read from the fitted curve at half-maximal effect). Summed up: (§2)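 Dose series incubated 48 h with cells in RPMI plus 5% FBS, glutamine and penicillin/streptomycin; cell viability then quantified via CellTiter-Glo.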
Experiment [12] in a line: qHTS Screen of the MIPE 4.0 Collection Against Ewings Sarcoma (TC71) (AID 1259253; active = well fitted curve in the direction sought with a large enough effect; an effect the other way counts as inactive or inconclusive; also: nearly all actives have a fitted effect of over 40% in size; also: potency is read from the fitted curve at half-maximal effect). A digest of the protocol: as §2
The nature of experiment [13]: qHTS assay to identify small molecule inhibitors of chordoma cells - UCH-1 (AID 1259355; active = well fitted curve in the direction sought with a large enough effect; an effect the other way counts as inactive or inconclusive; also: % is scaled to controls: 0 for no effect and ±100 for the full control effect; nearly all actives have a fitted effect of over 55% in size). Summed up: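 Screening used approved and investigational drugs in 15-point titration against 800 seeded cells per well. A fixed combination of auranofin with camptothecin, doxorubicin, rubitecan and topotecan followed compound addition, and growth was scored by CellTiter-Glo after 48hr.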

A short description of experiment [14]: qHTS assay to identify small molecule inhibitors of chordoma cells - UCH-2 (AID 1259356; active = well fitted curve in the direction sought with a large enough effect; an effect the other way counts as inactive or inconclusive; also: % is scaled to controls: 0 for no effect and ±100 for the full control effect).
The nature of experiment [15]: Identifying Small Molecule Inhibitors of Pancreatic Cancer Stem Cells (SN12C, Adherent) (AID 1259358; active = well fitted curve in the direction sought with a large enough effect; an effect the other way counts as inactive or inconclusive;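 also: cell survival measured after 48 h of compound exposure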). A digest of the protocol:
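Endpoint: ATP-based luminescence, 48 h drug exposure. Bortezomib at 9.2 uM final as full-kill control; DMSO vehicle as negative control; activity normalized between vehicle and cell-free wells.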

Experiment [16] is described as follows: Identifying Small Molecule Inhibitors of Pancreatic Cancer Stem Cells (SN12C, Spheroid) (AID 1259360; active = well fitted curve in the direction sought with a large enough effect; an effect the other way counts as inactive or inconclusive;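 also: 100% = DMSO-treated cells and 0% = wells without cells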). Conditions: Potency: SN12C spheroid viability. A digest of the protocol:
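Luminescent ATP readout (CellTiter-Glo) quantifies surviving cells after a 48 h drug incubation. Normalization uses DMSO wells as no inhibition and media-only wells as full inhibition; bortezomib served as positive control.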

Experiment [17] in a line: qHTS Screen of the MIPE 4.0 Collection Against Ewings Sarcoma (TC32) (AID 1259256; active = well fitted curve in the direction sought with a large enough effect; an effect the other way counts as inactive or inconclusive; also: potency is read from the fitted curve at half-maximal effect; nearly all actives have a fitted effect of over 45% in size). A digest of the protocol: as §2
Experiment [18] is described as follows: qHTS Screen of the MIPE 4.0 Collection Against Ewings Sarcoma (EW8) (AID 1259255; active = well fitted curve in the direction sought with a large enough effect; an effect the other way counts as inactive or inconclusive; also: nearly all actives have a fitted effect of over 35% in size; also: potency is read from the fitted curve at half-maximal effect;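 as to viability: 100% = DMSO-treated cells and 0% = medium-only wells without cells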). A digest of the protocol:
as §2

Records with an inconclusive call do not appear. Calls of active or inactive are those of the source. Unless noted, no rule for the calls is given here.

Take `COc1cc2c(cc1OC)CC(=O)N(CCCN(C)C[C@H]1Cc3cc(OC)c(OC)cc31)CC2`: the activity, percent of control in experiment [1] amounted to 102%. Also, in experiment [2], the remaining proliferation (% of control), lower = more inhibition came to 77.1%. In experiment [3], this compound gave a parasite growth, % of DMSO control of 92%. Besides, in experiment [4], the parasite growth remaining, % of DMSO control (lower = more inhibition) is 98.4%. The parasite growth, % of control (lower = inhibition) in [5] was 55.5%. In experiment [6], this compound yielded a growth, % of control of 79.8%. In experiment [7], the cell viability, % of control (lower = more cytotoxic) was found to be 163%. The viability (% of control) in experiment [8] is 106%. For the same compound, the Potency result in experiment [9], in experiment [10], in experiment [15] and in experiment [16] was “inactive” in each case. Moreover, the Potency in experiment [11] and in experiment [12] was 16.6 µM (active) each time. Moreover, the compound was classed as inactive in [13] and in experiment [14].

On to `C[C@]12C=CC(=O)C=C1CC[C@@H]1[C@@H]2[C@@H](O)C[C@@]2(C)[C@@H]1CC[C@]2(O)C(=O)CO`, for which the parasite growth, % of DMSO control in experiment [3] stood at 84.7%. Further, in [4], the parasite growth remaining, % of DMSO control (lower = more inhibition) came out at 100%. Moreover, in [5], the parasite growth, % of control (lower = inhibition) came to 86.4%. The cell viability, % of control (lower = more cytotoxic) in experiment [7] was 87.5%. In experiment [8], the viability (% of control) worked out at 14.3%. Moreover, the Potency result in [9], in [10], in [11] and in [12] was “inactive” each time.

Take `CC(C)Oc1cc(Nc2nc(N[C@@H](C)c3ccc(F)cn3)ncc2Cl)[nH]n1`: the activity, percent of control in [1] amounted to 5.44%. Also, the remaining proliferation (% of control), lower = more inhibition in [2] was 3.28%. The compound also registered a parasite growth, % of DMSO control in [3] of 9.44%. Moreover, the parasite growth remaining, % of DMSO control (lower = more inhibition) in experiment [4] is 10.8%. Besides, in experiment [5], the parasite growth, % of control (lower = inhibition) was 23.2%. Also, the growth, % of control in [6] came to 14.7%. Also, in [7], the cell viability, % of control (lower = more cytotoxic) stood at 93%. Also, the viability (% of control) in experiment [8] is 15.5%. The Potency entry in experiment [9] and in experiment [10] was “inactive” throughout. Besides, the Potency in [11], in experiment [12] and in [17] was 16.6 µM (active) throughout.

For the compound `NC(=O)c1noc([C@H](CCCC2CCCCC2)CC(=O)NO)n1`, the parasite growth, % of DMSO control in experiment [3] was 33.9%. In experiment [4], the parasite growth remaining, % of DMSO control (lower = more inhibition) stood at 125%. In experiment [5], the parasite growth, % of control (lower = inhibition) amounted to 30.9%. Also, the growth, % of control in experiment [6] is 48.3%. The cell viability, % of control (lower = more cytotoxic) in experiment [7] turned out to be 20%. The viability (% of control) in experiment [8] worked out at 7.18%. For the same compound, the Potency entry in experiment [9] and in experiment [10] was “inactive” in each case. Besides, the Potency in experiment [11] was 8.33 µM (active); in experiment [12], 26.4 µM (active).

For the compound `CCNC(=O)[C@H]1O[C@@H](n2cnc3c(N)nc(NCCc4ccc(CCC(=O)O)cc4)nc32)[C@H](O)[C@H]1O`, the parasite growth, % of DMSO control in [3] turned out to be 93.9%. Also, in [4], the parasite growth remaining, % of DMSO control (lower = more inhibition) turned out to be 110%. In addition, in [5], the parasite growth, % of control (lower = inhibition) was 116%. For the same compound, the growth, % of control in experiment [6] came out at 99.8%. Besides, in [7], the cell viability, % of control (lower = more cytotoxic) turned out to be 96.2%. In addition, the viability (% of control) in experiment [8] was 129%. Further, the Potency entry in experiment [9], in experiment [10], in [11] and in [12] was “inactive” in each case.

Compound `Cc1cnc(-c2cc(N3CCN(C(=O)CCS(C)(=O)=O)CC3)ncc2Cl)c(C)c1` came in with a parasite growth, % of DMSO control in experiment [3] of 58.6%. For the same compound, in experiment [4], the parasite growth remaining, % of DMSO control (lower = more inhibition) worked out at 93.9%. Besides, in [6], the growth, % of control came out at 76.4%. Moreover, in experiment [7], the cell viability, % of control (lower = more cytotoxic) stood at 120%. For the same compound, the viability (% of control) in experiment [8] amounted to 64.7%. For the same compound, the Potency entry in experiment [9], in experiment [10], in [11] and in experiment [12] was “inactive” each time.

`CC(C)(F)C[C@H](N[C@@H](c1ccc(-c2ccc(S(C)(=O)=O)cc2)cc1)C(F)(F)F)C(=O)NC1(C#N)CC1` yielded a parasite growth, % of DMSO control in experiment [3] of 56.4%. The parasite growth remaining, % of DMSO control (lower = more inhibition) in experiment [4] stood at 64.3%. In addition, the parasite growth, % of control (lower = inhibition) in experiment [5] is 61%. In addition, the growth, % of control in [6] was 68.4%. Further, the cell viability, % of control (lower = more cytotoxic) in [7] is 153%. Also, the viability (% of control) in experiment [8] amounted to 99.1%. In addition, the Potency result in experiment [9] and in experiment [10] was “inactive” each time. In addition, the Potency in experiment [11] was 18.7 µM (active); in experiment [18] it was 16.6 µM (active).

Turning to `CC[C@H](C)C(=O)O[C@H]1C[C@H](O)C=C2C=C[C@H](C)[C@H](CC[C@@H](O)C[C@@H](O)CC(=O)O)[C@H]21`, the parasite growth, % of DMSO control in experiment [3] was found to be 96%. In experiment [4], the parasite growth remaining, % of DMSO control (lower = more inhibition) is 105%. The parasite growth, % of control (lower = inhibition) in experiment [5] came out at 162%. Further, the growth, % of control in experiment [6] is 101%. Also, the cell viability, % of control (lower = more cytotoxic) in experiment [7] amounted to 113%. Moreover, the viability (% of control) in experiment [8] came out at 113%. Also, the Potency entry in experiment [9], in experiment [10], in experiment [11] and in experiment [18] was “inactive” throughout. In addition, the outcome in experiment [13] and in [14] was inactive.
